{
  "source": "the supplement of paper PMC7530171",
  "note": "Counter-ions that a name gives are not always drawn. ± gives the standard deviation.",
  "data": [
    {"tested_on": "THP-1", "test": "THP-1 cell loss relative to DMSO control; higher = more host cell loss (toxicity); extreme values may be limits of the assay", "conditions": "10 µM; 4 days; infection: M. tuberculosis H37Rv", "procedure": "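OICR kinase inhibitor library screened in duplicate at 10 uM against M. tuberculosis-infected THP-1 macrophages, 4 days at 37 C. THP-1 cell loss (cytotoxicity or loss of adherence) was quantified from Hoechst-stained nuclei counts by high-content imaging and normalised to the 1% DMSO control; 100 = complete loss of host cells.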", "units": {"THP-1 cell loss": "%"}, "values": [
      {"compound": "Cn1cc(C2=C(c3ccc(Cl)cc3Cl)C(=O)NC2=O)c2ccccc21", "THP-1 cell loss": "15.5 ± 22"},
      {"compound": "Cn1cnc2c(F)c(Nc3ccc(Br)cc3Cl)c(C(=O)NOCCO)cc21", "THP-1 cell loss": "82.3 ± 9.6"},
      {"compound": "CCN(CC)CCCCN1c2ccccc2Oc2ccc(Cl)cc21", "note": "[10-DEBC hydrochloride]", "THP-1 cell loss": "29.4 ± 13"},
      {"compound": "O=C1NC(=O)C(c2ccccc2[N+](=O)[O-])=C1Nc1ccc(O)c(Cl)c1", "THP-1 cell loss": "3.73 ± 5.3"},
      {"compound": "O=[N+]([O-])c1ccc(-c2nc(-c3ccc(F)cc3)c(-c3ccncc3)[nH]2)cc1", "THP-1 cell loss": "17 ± 3.5"},
      {"compound": "COC(=O)c1ccc2c(c1)NC(=O)/C2=C(\\Nc1ccc(N(C)C(=O)CN2CCN(C)CC2)cc1)c1ccccc1", "THP-1 cell loss": "10.48 ± 0.013"},
      {"compound": "Cc1cc(C=C2C(=O)C=CC2=O)cc(C)c1O", "THP-1 cell loss": "1.15 ± 1.6"},
      {"compound": "COc1ccc2c3n(c(=NC(=O)c4cccnc4)nc2c1OC)CCN3", "THP-1 cell loss": "32.5 ± 0.91"},
      {"compound": "O=c1c(O)c(-c2ccc(O)c(O)c2)oc2cc(O)cc(O)c12", "note": "[Quercetin]", "THP-1 cell loss": "12.8 ± 2.6"},
      {"compound": "O=c1oc2c(O)c(O)cc3c(=O)oc4c(O)c(O)cc1c4c23", "note": "[Ellagic acid]", "THP-1 cell loss": "5.06 ± 7.2"},
      {"compound": "Nc1ncnc(Nc2ccc(OCc3ccccc3)c(Cl)c2)c1/C=N/OCCN1CCOCC1", "THP-1 cell loss": "38.7 ± 4.5"},
      {"compound": "Oc1cccc(-c2nc(N3CCOCC3)c3oc4ncccc4c3n2)c1", "THP-1 cell loss": "24.3 ± 3.9"},
      {"compound": "FC(F)(F)c1ccc(/C=C/c2nc(COc3ccc(CCCCn4ccnn4)cc3)co2)cc1", "note": "[Mubritinib]", "THP-1 cell loss": "51 ± 24"},
      {"compound": "CO[C@@H](C(=O)N1Cc2[nH]nc(NC(=O)c3ccc(N4CCN(C)CC4)cc3)c2C1)c1ccccc1", "THP-1 cell loss": "19.1 ± 3.7"},
      {"compound": "COc1cc(/C=C(\\C#N)C(N)=O)cc(CSc2nc3ccccc3s2)c1O", "THP-1 cell loss": "3 ± 4.2"},
      {"compound": "Nc1nccc(-c2c(-c3ccc(F)cc3)ncn2C2CCCCC2)n1", "THP-1 cell loss": "75 ± 8.6"},
      {"compound": "O=C1NC(=O)[C@@H](c2cn3c4c(cccc24)CCC3)[C@@H]1c1c[nH]c2ccccc12", "THP-1 cell loss": "43.4 ± 7.2"}
    ]},
    {"tested_on": "THP-1 macrophages infected with Mycobacterium tuberculosis H37Rv", "test": "intracellular M.tb growth inhibition relative to DMSO (0) and 4 uM bedaquiline (100); higher = stronger inhibition of intracellular bacterial growth", "conditions": "10 µM; 4 days", "procedure": "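OICR kinase inhibitor library screened in duplicate at 10 uM against THP-1 macrophages (PMA-differentiated) infected with M. tuberculosis H37Rv-pTEC27 (tdTomato RFP), 4 days at 37 C. Rows with complete host cell loss (placeholder inhibition 0, cell loss 100) were removed.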", "units": {"intracellular M.tb growth inhibition": "%"}, "values": [
      {"compound": "CO[C@H]1C[C@@H]2CC[C@@H](C)[C@@](O)(O2)C(=O)C(=O)N2CCCC[C@H]2C(=O)O[C@H]([C@H](C)C[C@@H]2CC[C@@H](O)[C@H](OC)C2)CC(=O)[C@H](C)/C=C(\\C)[C@@H](O)[C@@H](OC)C(=O)[C@H](C)C[C@H](C)/C=C/C=C/C=C/1C", "note": "[Rapamycin]", "intracellular M.tb growth inhibition": "15.9 ± 11"},
      {"compound": "C[C@@H](Oc1cc(-n2cnc3ccc(CN4CCN(C)CC4)cc32)sc1C(N)=O)c1ccccc1C(F)(F)F", "intracellular M.tb growth inhibition": "-31.9 ± 42"},
      {"compound": "Cn1cc(C2=C(c3ccc(Cl)cc3Cl)C(=O)NC2=O)c2ccccc21", "intracellular M.tb growth inhibition": "-108 ± 200"},
      {"compound": "Cn1cnc2c(F)c(Nc3ccc(Br)cc3Cl)c(C(=O)NOCCO)cc21", "intracellular M.tb growth inhibition": "6.79 ± 5.7"},
      {"compound": "O=C(O)c1ccc(-c2c[nH]c3ncc(-c4ccccc4)cc23)cc1C1CCCC1", "intracellular M.tb growth inhibition": "-23.5 ± 47"},
      {"compound": "CCN(CC)CCCCN1c2ccccc2Oc2ccc(Cl)cc21", "note": "[10-DEBC hydrochloride]", "intracellular M.tb growth inhibition": "123 ± 1.9"},
      {"compound": "O=C1NC(=O)C(c2ccccc2[N+](=O)[O-])=C1Nc1ccc(O)c(Cl)c1", "intracellular M.tb growth inhibition": "-38.8 ± 82"},
      {"compound": "N#CC[C@H](C1CCCC1)n1cc(-c2ncnc3[nH]ccc23)cn1", "intracellular M.tb growth inhibition": "-157 ± 220"},
      {"compound": "Cc1cccc(-c2nn(C(=S)Nc3ccccc3)cc2-c2ccnc3ccccc23)n1", "intracellular M.tb growth inhibition": "17.7 ± 18"},
      {"compound": "O=[N+]([O-])c1ccc(-c2nc(-c3ccc(F)cc3)c(-c3ccncc3)[nH]2)cc1", "intracellular M.tb growth inhibition": "36.6 ± 3.6"},
      {"compound": "Nc1ccc(C(=O)Nc2cccc(-c3nc(N4CCOCC4)c4oc5ncccc5c4n3)c2)cn1", "intracellular M.tb growth inhibition": "17.6 ± 65"},
      {"compound": "COC(=O)c1ccc2c(c1)NC(=O)/C2=C(\\Nc1ccc(N(C)C(=O)CN2CCN(C)CC2)cc1)c1ccccc1", "intracellular M.tb growth inhibition": "-144 ± 210"},
      {"compound": "Cc1cc(C=C2C(=O)C=CC2=O)cc(C)c1O", "intracellular M.tb growth inhibition": "-63.7 ± 80"},
      {"compound": "COc1ccc2c3n(c(=NC(=O)c4cccnc4)nc2c1OC)CCN3", "intracellular M.tb growth inhibition": "-0.0325 ± 8.7"},
      {"compound": "Cc1cc(Nc2cc(N3CCN(C)CC3)nc(Sc3ccc(NC(=O)C4CC4)cc3)n2)n[nH]1", "intracellular M.tb growth inhibition": "-6.87 ± 4.6"},
      {"compound": "O=c1c(O)c(-c2ccc(O)c(O)c2)oc2cc(O)cc(O)c12", "note": "[Quercetin]", "intracellular M.tb growth inhibition": "-5.54 ± 46"},
      {"compound": "COc1cc2nccc(Oc3ccc(NC(=O)Nc4ccc(F)cc4F)c(F)c3)c2cc1OC", "intracellular M.tb growth inhibition": "25.2 ± 4.6"},
      {"compound": "NS(=O)(=O)c1ccc(Nc2nc(OCC3CCCCC3)c3[nH]cnc3n2)cc1", "intracellular M.tb growth inhibition": "15.4 ± 41"},
      {"compound": "Oc1c2ccccc2c2c3c(cccc13)N=N2", "intracellular M.tb growth inhibition": "12.9 ± 20"},
      {"compound": "Cc1[nH]c(/C=C2\\C(=O)Nc3ccccc32)c(C)c1CCC(=O)O", "intracellular M.tb growth inhibition": "6.44 ± 30"},
      {"compound": "CO[C@@H]1[C@H](N(C)C(=O)c2ccccc2)C[C@H]2O[C@]1(C)n1c3ccccc3c3c4c(c5c6ccccc6n2c5c31)C(=O)NC4", "intracellular M.tb growth inhibition": "60.7 ± 13"},
      {"compound": "NC1(c2ccc(-c3nc4ccn5c(=O)[nH]nc5c4cc3-c3ccccc3)cc2)CCC1", "intracellular M.tb growth inhibition": "-62.1 ± 130"}
    ]}
  ]
}
